In PubChem BioAssay AID1159580 (chemical genetic matrix, 2015):
The campaign covered roughly 5,500 compounds. About 2,000 (36%) were called active. Inconclusive results (about 18%) are left out. Rule as the data show it: active = normalized growth mostly below about 0.91 (no sharp cut-off); inconclusive = no clear call, values can overlap the other calls; inactive = mostly above about 0.92. The list shows a part of the results.

Experiment: chemical genetic growth profiling, strain panel (AID 1159580);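 also: tested at 20 µM; growth read once vehicle control cultures reached saturation at 30 °C; 1 = growth at the plate median or of vehicle wells; lower values mean less growth of the strain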
Details: growth OD

Measured: normalized growth

CNC(C)(C)Cc1ccccc1
inactive: S. cerevisiae deletion strains, locus YJR043C, strain POL32, stronger effect = lower value 0.977 | S. cerevisiae deletion strains, locus YJR066W, strain TOR1, stronger effect = lower value 1.01 | S. cerevisiae deletion strains, locus YKL009W, strain mrt4, stronger effect = lower value 0.988 | S. cerevisiae deletion strains, locus YKL068W, stronger effect = lower value 1 | S. cerevisiae deletion strains, locus YKL085W, strain MDH1 (second series), stronger effect = lower value 1.01 | S. cerevisiae deletion strains, locus YKL085W, strain MDH1, stronger effect = lower value 1.01 | S. cerevisiae deletion strains, locus YKL160W, strain elf1, stronger effect = lower value 1.01 | S. cerevisiae deletion strains, locus YKL190W, strain CNB1, stronger effect = lower value 1.01 | S. cerevisiae deletion strains, locus YKR001C, strain vps1, stronger effect = lower value 0.991 | S. cerevisiae deletion strains, locus YKR026C, strain gcn3, stronger effect = lower value 1.02 | S. cerevisiae deletion strains, locus YKR091W, strain srl3, stronger effect = lower value 1 | S. cerevisiae deletion strains, locus YLL001W, strain dnm1, stronger effect = lower value 1.01 | S. cerevisiae deletion strains, locus YLL026W, stronger effect = lower value 1.02 | S. cerevisiae deletion strains, locus YLL041C, strain sdh2, stronger effect = lower value 1.02 | S. cerevisiae deletion strains, locus YLR027C, strain aat2, stronger effect = lower value 1.02 | S. cerevisiae deletion strains, locus YLR039C, strain RIC1, stronger effect = lower value 1.04 | S. cerevisiae deletion strains, locus YLR058C, strain SHM2, stronger effect = lower value 1.01 | S. cerevisiae deletion strains, locus YLR102C, strain apc9, stronger effect = lower value 1.01 | S. cerevisiae deletion strains, locus YLR113W, strain HOG1, stronger effect = lower value 1.06 | S. cerevisiae deletion strains, locus YLR221C, strain rsa3, stronger effect = lower value 1.02 | S. cerevisiae deletion strains, locus YLR258W, strain gsy2, stronger effect = lower value 1.02 | S. cerevisiae deletion strains, locus YLR262C, strain YPT6 (second series), stronger effect = lower value 1 | S. cerevisiae deletion strains, locus YLR262C, strain YPT6, stronger effect = lower value 1.02 | S. cerevisiae deletion strains, locus YLR268W, strain sec22, stronger effect = lower value 1 | S. cerevisiae deletion strains, locus YLR320W, strain mms22, stronger effect = lower value 1.04 | S. cerevisiae deletion strains, locus YLR330W, strain CHS5, stronger effect = lower value 1.01 | S. cerevisiae deletion strains, locus YLR342W, strain FKS1 (second series), stronger effect = lower value 1.08 | S. cerevisiae deletion strains, locus YLR342W, strain FKS1, stronger effect = lower value 1.02 | S. cerevisiae deletion strains, locus YLR357W, strain rsc2, stronger effect = lower value 0.988 | S. cerevisiae deletion strains, locus YLR370C, strain arc18, stronger effect = lower value 1.01 | S. cerevisiae deletion strains, locus YLR371W, strain rom2, stronger effect = lower value 1.01 | S. cerevisiae deletion strains, locus YLR384C, strain iki3, stronger effect = lower value 1.01 | S. cerevisiae deletion strains, locus YLR418C, strain cdc73, stronger effect = lower value 1.01 | S. cerevisiae deletion strains, locus YML016C, strain PPZ1, stronger effect = lower value 1.01 | S. cerevisiae deletion strains, locus YML032C, strain rad52, stronger effect = lower value 0.985 | S. cerevisiae deletion strains, locus YML120C, strain ndi1, stronger effect = lower value 1.02 | S. cerevisiae deletion strains, locus YML124C, strain tub3, stronger effect = lower value 1.01 | S. cerevisiae deletion strains, locus YMR058W, strain fet3, stronger effect = lower value 1 | S. cerevisiae deletion strains, locus YMR078C, strain ctf18, stronger effect = lower value 0.999 | S. cerevisiae deletion strains, locus YMR125W, strain sto1, stronger effect = lower value 1.02 | S. cerevisiae deletion strains, locus YMR129W, stronger effect = lower value 1.01 | S. cerevisiae deletion strains, locus YMR205C, strain PFK2, stronger effect = lower value 1.03 | S. cerevisiae deletion strains, locus YMR223W, strain ubp8, stronger effect = lower value 1.02 | S. cerevisiae deletion strains, locus YMR231W, strain pep5, stronger effect = lower value 1.02 | S. cerevisiae deletion strains, locus YMR307W, strain GAS1, stronger effect = lower value 1.02 | S. cerevisiae deletion strains, locus YNL067W, strain RPL9B, stronger effect = lower value 0.988 | S. cerevisiae deletion strains, locus YNL071W, strain lat1, stronger effect = lower value 1.01 | S. cerevisiae deletion strains, locus YNL128W, strain TEP1, stronger effect = lower value 1.03 | S. cerevisiae deletion strains, locus YNL183C, strain NPR1, stronger effect = lower value 1 | S. cerevisiae deletion strains, locus YNL209W, strain ssb2, stronger effect = lower value 1.02 | S. cerevisiae deletion strains, locus YNL233W, strain BNI4, stronger effect = lower value 0.995 | S. cerevisiae deletion strains, locus YNL248C, strain rpa49, stronger effect = lower value 1.01 | S. cerevisiae deletion strains, locus YNL250W, strain rad50, stronger effect = lower value 1.02 | S. cerevisiae deletion strains, locus YNL271C, strain bni1, stronger effect = lower value 0.997 | S. cerevisiae deletion strains, locus YNL298W, strain CLA4, stronger effect = lower value 1 | S. cerevisiae deletion strains, locus YNL307C, strain MCK1, stronger effect = lower value 1.01 | S. cerevisiae deletion strains, locus YNL322C, strain KRE1 (second series), stronger effect = lower value 1.02 | S. cerevisiae deletion strains, locus YNL322C, strain KRE1, stronger effect = lower value 1 | S. cerevisiae deletion strains, locus YNR049C, strain mso1, stronger effect = lower value 1.01 | S. cerevisiae deletion strains, locus YNR052C, strain pop2, stronger effect = lower value 1 | S. cerevisiae deletion strains, locus YOL006C, strain TOP1, stronger effect = lower value 0.958 | S. cerevisiae deletion strains, locus YOL012C, strain htz1 1.02 | S. cerevisiae deletion strains, locus YOL147C, strain pex11, stronger effect = lower value 1.01 | S. cerevisiae deletion strains, locus YOR001W, strain rrp6, stronger effect = lower value 1.03 | S. cerevisiae deletion strains, locus YOR061W, strain CKA2, stronger effect = lower value 1.01 | S. cerevisiae deletion strains, locus YOR069W, strain VPS5, stronger effect = lower value 1.01 | S. cerevisiae deletion strains, locus YOR070C, strain gyp1, stronger effect = lower value 1.01 | S. cerevisiae deletion strains, locus YOR080W, strain dia2, stronger effect = lower value 1.02 | S. cerevisiae deletion strains, locus YOR083W, strain WHI5, stronger effect = lower value 1.02 | S. cerevisiae deletion strains, locus YOR106W, strain vam3, stronger effect = lower value 1.03 | S. cerevisiae deletion strains, locus YOR136W, strain idh2, stronger effect = lower value 0.994 | S. cerevisiae deletion strains, locus YOR144C, strain elg1, stronger effect = lower value 0.995 | S. cerevisiae deletion strains, locus YOR184W, strain ser1, stronger effect = lower value 0.998 | S. cerevisiae deletion strains, locus YOR231W, strain MKK1, stronger effect = lower value 1.03 | S. cerevisiae deletion strains, locus YOR265W, strain rbl2, stronger effect = lower value 1.01 | S. cerevisiae deletion strains, locus YOR270C, strain vph1, stronger effect = lower value 1.04 | S. cerevisiae deletion strains, locus YOR290C, strain snf2, stronger effect = lower value 1.01 | S. cerevisiae deletion strains, locus YOR316C, strain cot1, stronger effect = lower value 1.01 | S. cerevisiae deletion strains, locus YPL051W, strain arl3, stronger effect = lower value 1.02 | S. cerevisiae deletion strains, locus YPL078C, strain atp4, stronger effect = lower value 1.01 | S. cerevisiae deletion strains, locus YPL106C, strain sse1, stronger effect = lower value 1.05 | S. cerevisiae deletion strains, locus YPL240C, strain hsp82, stronger effect = lower value 1.01 | S. cerevisiae deletion strains, locus YPL241C, strain CIN2, stronger effect = lower value 1.01 | S. cerevisiae deletion strains, locus YPL256C, strain CLN2, stronger effect = lower value 1.02 | S. cerevisiae deletion strains, locus YPR119W, strain clb2, stronger effect = lower value 1.01 | S. cerevisiae deletion strains, locus YPR141C, strain kar3, stronger effect = lower value 0.998 | S. cerevisiae deletion strains, locus YPR163C, strain tif3, stronger effect = lower value 0.999 | S. cerevisiae deletion strains, locus YPR167C, strain met16, stronger effect = lower value 1 | S. cerevisiae deletion strains, strain wtn01, stronger effect = lower value 0.999 | S. cerevisiae strains, strain wild type, stronger effect = lower value 1.01
